Measurements published in PubChem BioAssay AID1159580 (chemical genetic matrix, 2015).
Out of some 5,500 compounds screened, about 2,000 (36%) were called active. Another 18% or so got no clear call; they are omitted. No stated cut-off is given here; in the data, active means normalized growth mostly below about 0.91 (no sharp cut-off); inconclusive means no clear call, values can overlap the other calls; inactive means mostly above about 0.92. The list shows a part of the results.

Test: chemical genetic growth profiling, strain panel (AID 1159580);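 further: tested at 20 µM; growth read once vehicle control cultures reached saturation at 30 °C; 1 = growth at the plate median or of vehicle wells; lower values mean less growth of the strain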
Settings: growth OD

Measured: normalized growth

COc1ccc(NS(=O)(=O)c2ccc(N)cc2)nn1
inactive: S. cerevisiae deletion strains, locus YKL009W, strain mrt4, hits give low values 1 | S. cerevisiae deletion strains, locus YKL068W, hits give low values 0.997 | S. cerevisiae deletion strains, locus YKL085W, strain MDH1 (second series), hits give low values 0.999 | S. cerevisiae deletion strains, locus YKL085W, strain MDH1, hits give low values 0.999 | S. cerevisiae deletion strains, locus YKL160W, strain elf1, hits give low values 0.984 | S. cerevisiae deletion strains, locus YKL190W, strain CNB1, hits give low values 1.02 | S. cerevisiae deletion strains, locus YKR001C, strain vps1, hits give low values 0.985 | S. cerevisiae deletion strains, locus YKR026C, strain gcn3, hits give low values 1.01 | S. cerevisiae deletion strains, locus YKR091W, strain srl3, hits give low values 0.993 | S. cerevisiae deletion strains, locus YLL001W, strain dnm1, hits give low values 0.967 | S. cerevisiae deletion strains, locus YLL026W, hits give low values 0.997 | S. cerevisiae deletion strains, locus YLL041C, strain sdh2, hits give low values 0.993 | S. cerevisiae deletion strains, locus YLR027C, strain aat2, hits give low values 1 | S. cerevisiae deletion strains, locus YLR039C, strain RIC1, hits give low values 1.01 | S. cerevisiae deletion strains, locus YLR058C, strain SHM2, hits give low values 1.03 | S. cerevisiae deletion strains, locus YLR102C, strain apc9, hits give low values 0.986 | S. cerevisiae deletion strains, locus YLR113W, strain HOG1, hits give low values 1.01 | S. cerevisiae deletion strains, locus YLR221C, strain rsa3, hits give low values 0.989 | S. cerevisiae deletion strains, locus YLR258W, strain gsy2, hits give low values 0.971 | S. cerevisiae deletion strains, locus YLR262C, strain YPT6 (second series), hits give low values 1.02 | S. cerevisiae deletion strains, locus YLR262C, strain YPT6, hits give low values 1.06 | S. cerevisiae deletion strains, locus YLR268W, strain sec22, hits give low values 0.99 | S. cerevisiae deletion strains, locus YLR320W, strain mms22, hits give low values 0.961 | S. cerevisiae deletion strains, locus YLR330W, strain CHS5, hits give low values 1.01 | S. cerevisiae deletion strains, locus YLR342W, strain FKS1 (second series), hits give low values 1.01 | S. cerevisiae deletion strains, locus YLR342W, strain FKS1, hits give low values 0.963 | S. cerevisiae deletion strains, locus YLR357W, strain rsc2, hits give low values 0.945 | S. cerevisiae deletion strains, locus YLR370C, strain arc18, hits give low values 0.999 | S. cerevisiae deletion strains, locus YLR371W, strain rom2, hits give low values 0.983 | S. cerevisiae deletion strains, locus YLR384C, strain iki3, hits give low values 1.02 | S. cerevisiae deletion strains, locus YLR418C, strain cdc73, hits give low values 1 | S. cerevisiae deletion strains, locus YML016C, strain PPZ1, hits give low values 1.02 | S. cerevisiae deletion strains, locus YML032C, strain rad52, hits give low values 0.994 | S. cerevisiae deletion strains, locus YML120C, strain ndi1, hits give low values 1 | S. cerevisiae deletion strains, locus YML124C, strain tub3, hits give low values 0.994 | S. cerevisiae deletion strains, locus YMR058W, strain fet3, hits give low values 1.01 | S. cerevisiae deletion strains, locus YMR078C, strain ctf18, hits give low values 0.997 | S. cerevisiae deletion strains, locus YMR125W, strain sto1, hits give low values 1.01 | S. cerevisiae deletion strains, locus YMR129W, hits give low values 0.989 | S. cerevisiae deletion strains, locus YMR205C, strain PFK2, hits give low values 0.986 | S. cerevisiae deletion strains, locus YMR223W, strain ubp8, hits give low values 0.99 | S. cerevisiae deletion strains, locus YMR231W, strain pep5, hits give low values 0.994 | S. cerevisiae deletion strains, locus YMR307W, strain GAS1, hits give low values 1.01 | S. cerevisiae deletion strains, locus YNL067W, strain RPL9B, hits give low values 1.03 | S. cerevisiae deletion strains, locus YNL071W, strain lat1, hits give low values 1 | S. cerevisiae deletion strains, locus YNL128W, strain TEP1, hits give low values 1.02 | S. cerevisiae deletion strains, locus YNL153C, strain GIM3, hits give low values 1.04 | S. cerevisiae deletion strains, locus YNL183C, strain NPR1, hits give low values 0.935 | S. cerevisiae deletion strains, locus YNL209W, strain ssb2, hits give low values 1.01 | S. cerevisiae deletion strains, locus YNL233W, strain BNI4, hits give low values 1.03 | S. cerevisiae deletion strains, locus YNL248C, strain rpa49, hits give low values 0.994 | S. cerevisiae deletion strains, locus YNL250W, strain rad50, hits give low values 0.984 | S. cerevisiae deletion strains, locus YNL271C, strain bni1, hits give low values 0.983 | S. cerevisiae deletion strains, locus YNL298W, strain CLA4, hits give low values 0.981 | S. cerevisiae deletion strains, locus YNL307C, strain MCK1, hits give low values 0.993 | S. cerevisiae deletion strains, locus YNL322C, strain KRE1 (second series), hits give low values 0.974 | S. cerevisiae deletion strains, locus YNR049C, strain mso1, hits give low values 0.999 | S. cerevisiae deletion strains, locus YNR052C, strain pop2, hits give low values 0.987 | S. cerevisiae deletion strains, locus YOL006C, strain TOP1, hits give low values 1.09 | S. cerevisiae deletion strains, locus YOL012C, strain htz1 1.23 | S. cerevisiae deletion strains, locus YOL147C, strain pex11, hits give low values 0.99 | S. cerevisiae deletion strains, locus YOR001W, strain rrp6, hits give low values 1 | S. cerevisiae deletion strains, locus YOR061W, strain CKA2, hits give low values 1.02 | S. cerevisiae deletion strains, locus YOR069W, strain VPS5, hits give low values 1.01 | S. cerevisiae deletion strains, locus YOR070C, strain gyp1, hits give low values 1 | S. cerevisiae deletion strains, locus YOR080W, strain dia2, hits give low values 1 | S. cerevisiae deletion strains, locus YOR083W, strain WHI5, hits give low values 0.947 | S. cerevisiae deletion strains, locus YOR106W, strain vam3, hits give low values 1 | S. cerevisiae deletion strains, locus YOR136W, strain idh2, hits give low values 0.996 | S. cerevisiae deletion strains, locus YOR144C, strain elg1, hits give low values 0.992 | S. cerevisiae deletion strains, locus YOR184W, strain ser1, hits give low values 0.996 | S. cerevisiae deletion strains, locus YOR231W, strain MKK1, hits give low values 0.998 | S. cerevisiae deletion strains, locus YOR265W, strain rbl2, hits give low values 1 | S. cerevisiae deletion strains, locus YOR270C, strain vph1, hits give low values 1.05 | S. cerevisiae deletion strains, locus YOR290C, strain snf2, hits give low values 0.991 | S. cerevisiae deletion strains, locus YOR316C, strain cot1, hits give low values 0.985 | S. cerevisiae deletion strains, locus YPL051W, strain arl3, hits give low values 0.976 | S. cerevisiae deletion strains, locus YPL055C, strain LGE1, hits give low values 1.07 | S. cerevisiae deletion strains, locus YPL078C, strain atp4, hits give low values 0.994 | S. cerevisiae deletion strains, locus YPL106C, strain sse1, hits give low values 0.96 | S. cerevisiae deletion strains, locus YPL240C, strain hsp82, hits give low values 1 | S. cerevisiae deletion strains, locus YPL241C, strain CIN2, hits give low values 1.01 | S. cerevisiae deletion strains, locus YPL256C, strain CLN2, hits give low values 0.985 | S. cerevisiae deletion strains, locus YPR119W, strain clb2, hits give low values 0.997 | S. cerevisiae deletion strains, locus YPR141C, strain kar3, hits give low values 0.988 | S. cerevisiae deletion strains, locus YPR163C, strain tif3, hits give low values 0.99 | S. cerevisiae deletion strains, locus YPR167C, strain met16, hits give low values 0.992 | S. cerevisiae deletion strains, strain wtn01, hits give low values 0.986 | S. cerevisiae strains, strain wild type, hits give low values 1.01
